Data published in PubChem BioAssay.

tested on: not listed separately; test: binders of probe aFGF10 on microarray, primary screen, stem cell growth factor project, biochemical, small-molecule microarray, fluorescence 635/667 (AID 1071); conditions: higher = more signal;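 note: score merges 667 nm spot intensity and signal to noise from triplicate slides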

SMILES | composite z-score
COC(=O)C1=C(C)N(Cc2ccccc2)[C@]23O[C@](C(=O)OC)(C(=O)N2[C@@H]1c1ccccc1)[C@H]1CCOC(=O)[C@H]13 | 0.649
COC(=O)CC=C[C@@H](C)[C@@H](C=NO[C@@H](C)c1cc(-c2c(C)cc(C)cc2C)no1)OC | -0.806
COc1ccc(O[C@H]2C=C[C@@H](c3ccccc3)O[C@@H]2COC(=O)CCC(C)=NO[C@H](C)c2cn([C@@H]3COC[C@H]3O)nn2)cc1 | 0.323
CC(C)=NOCc1cccc(-c2cc(-c3ccccc3)no2)c1 | 0.717
CCCNC(=O)OC[C@H]1O[C@H](CCON=C2[C@H]3CCn4c(=O)n(-c5ccccc5)c(=O)n4[C@H]3[C@H](O)[C@@H]3O[C@H]23)C=C[C@@H]1Oc1ccc(OC)cc1 | 0.406
CC[C@@H](c1ccccc1)n1c(=O)n2n(c1=O)[C@H]1[C@H](O)[C@@H]3O[C@@H]3C(=NOCC(C)C)[C@H]1CC2 | 0.0304
COC(=O)C1=C(C)[C@@H](O)[C@@H](C)[C@H](c2c(OC)c(OC)c(C)c(OC)c2OC)O1 | 0.166
CC(C)C[C@@H]1NC(=O)[C@H]2C[C@@H](C(=O)O)[C@@H](c3ccc(O)cc3)N2C1=O | -0.211
CC(=O)OC[C@H]1O[C@@H](ON=C[C@@H](C)[C@H](OCc2ccccc2)C(C)C)[C@H](OC(C)=O)[C@@H](OC(C)=O)[C@@H]1OC(C)=O | 0.372
COc1ccc(O[C@@H]2[C@H](O)CO[C@H]2C=CC#Cc2ccccc2)cc1 | 0.0175
CCN1C(=O)[C@H]2[C@H]3[C@H](O)[C@H](O)CC(=NOC[C@@H](C)[C@H](OCc4ccccc4)C(C)C)[C@@H]3CC[C@H]2C1=O | 0.523
COC(=O)[C@]1(CO)N=C(c2ccc(OCCCO)cc2)O[C@@H]1c1ccccc1N=[N+]=[N-] | -0.0477
CCCCCN1CC=CC23O[C@@H]4C=CCOC(=O)[C@@H]4[C@H]2C(=O)N(CCCCCCO)[C@@H]3C1=O (some centres undefined) | -0.237

target: Neurogenic locus notch homolog protein 2 (Homo sapiens) (UniProt Q04721); test: Notch2 binders on small-molecule microarrays, primary screen, biochemical, small-molecule microarray, 635 nm fluorescence, stem cell growth factors (AID 1073); conditions: Notch2 binding, higher = more signal
Sequence (Q04721 whole entry, looked up): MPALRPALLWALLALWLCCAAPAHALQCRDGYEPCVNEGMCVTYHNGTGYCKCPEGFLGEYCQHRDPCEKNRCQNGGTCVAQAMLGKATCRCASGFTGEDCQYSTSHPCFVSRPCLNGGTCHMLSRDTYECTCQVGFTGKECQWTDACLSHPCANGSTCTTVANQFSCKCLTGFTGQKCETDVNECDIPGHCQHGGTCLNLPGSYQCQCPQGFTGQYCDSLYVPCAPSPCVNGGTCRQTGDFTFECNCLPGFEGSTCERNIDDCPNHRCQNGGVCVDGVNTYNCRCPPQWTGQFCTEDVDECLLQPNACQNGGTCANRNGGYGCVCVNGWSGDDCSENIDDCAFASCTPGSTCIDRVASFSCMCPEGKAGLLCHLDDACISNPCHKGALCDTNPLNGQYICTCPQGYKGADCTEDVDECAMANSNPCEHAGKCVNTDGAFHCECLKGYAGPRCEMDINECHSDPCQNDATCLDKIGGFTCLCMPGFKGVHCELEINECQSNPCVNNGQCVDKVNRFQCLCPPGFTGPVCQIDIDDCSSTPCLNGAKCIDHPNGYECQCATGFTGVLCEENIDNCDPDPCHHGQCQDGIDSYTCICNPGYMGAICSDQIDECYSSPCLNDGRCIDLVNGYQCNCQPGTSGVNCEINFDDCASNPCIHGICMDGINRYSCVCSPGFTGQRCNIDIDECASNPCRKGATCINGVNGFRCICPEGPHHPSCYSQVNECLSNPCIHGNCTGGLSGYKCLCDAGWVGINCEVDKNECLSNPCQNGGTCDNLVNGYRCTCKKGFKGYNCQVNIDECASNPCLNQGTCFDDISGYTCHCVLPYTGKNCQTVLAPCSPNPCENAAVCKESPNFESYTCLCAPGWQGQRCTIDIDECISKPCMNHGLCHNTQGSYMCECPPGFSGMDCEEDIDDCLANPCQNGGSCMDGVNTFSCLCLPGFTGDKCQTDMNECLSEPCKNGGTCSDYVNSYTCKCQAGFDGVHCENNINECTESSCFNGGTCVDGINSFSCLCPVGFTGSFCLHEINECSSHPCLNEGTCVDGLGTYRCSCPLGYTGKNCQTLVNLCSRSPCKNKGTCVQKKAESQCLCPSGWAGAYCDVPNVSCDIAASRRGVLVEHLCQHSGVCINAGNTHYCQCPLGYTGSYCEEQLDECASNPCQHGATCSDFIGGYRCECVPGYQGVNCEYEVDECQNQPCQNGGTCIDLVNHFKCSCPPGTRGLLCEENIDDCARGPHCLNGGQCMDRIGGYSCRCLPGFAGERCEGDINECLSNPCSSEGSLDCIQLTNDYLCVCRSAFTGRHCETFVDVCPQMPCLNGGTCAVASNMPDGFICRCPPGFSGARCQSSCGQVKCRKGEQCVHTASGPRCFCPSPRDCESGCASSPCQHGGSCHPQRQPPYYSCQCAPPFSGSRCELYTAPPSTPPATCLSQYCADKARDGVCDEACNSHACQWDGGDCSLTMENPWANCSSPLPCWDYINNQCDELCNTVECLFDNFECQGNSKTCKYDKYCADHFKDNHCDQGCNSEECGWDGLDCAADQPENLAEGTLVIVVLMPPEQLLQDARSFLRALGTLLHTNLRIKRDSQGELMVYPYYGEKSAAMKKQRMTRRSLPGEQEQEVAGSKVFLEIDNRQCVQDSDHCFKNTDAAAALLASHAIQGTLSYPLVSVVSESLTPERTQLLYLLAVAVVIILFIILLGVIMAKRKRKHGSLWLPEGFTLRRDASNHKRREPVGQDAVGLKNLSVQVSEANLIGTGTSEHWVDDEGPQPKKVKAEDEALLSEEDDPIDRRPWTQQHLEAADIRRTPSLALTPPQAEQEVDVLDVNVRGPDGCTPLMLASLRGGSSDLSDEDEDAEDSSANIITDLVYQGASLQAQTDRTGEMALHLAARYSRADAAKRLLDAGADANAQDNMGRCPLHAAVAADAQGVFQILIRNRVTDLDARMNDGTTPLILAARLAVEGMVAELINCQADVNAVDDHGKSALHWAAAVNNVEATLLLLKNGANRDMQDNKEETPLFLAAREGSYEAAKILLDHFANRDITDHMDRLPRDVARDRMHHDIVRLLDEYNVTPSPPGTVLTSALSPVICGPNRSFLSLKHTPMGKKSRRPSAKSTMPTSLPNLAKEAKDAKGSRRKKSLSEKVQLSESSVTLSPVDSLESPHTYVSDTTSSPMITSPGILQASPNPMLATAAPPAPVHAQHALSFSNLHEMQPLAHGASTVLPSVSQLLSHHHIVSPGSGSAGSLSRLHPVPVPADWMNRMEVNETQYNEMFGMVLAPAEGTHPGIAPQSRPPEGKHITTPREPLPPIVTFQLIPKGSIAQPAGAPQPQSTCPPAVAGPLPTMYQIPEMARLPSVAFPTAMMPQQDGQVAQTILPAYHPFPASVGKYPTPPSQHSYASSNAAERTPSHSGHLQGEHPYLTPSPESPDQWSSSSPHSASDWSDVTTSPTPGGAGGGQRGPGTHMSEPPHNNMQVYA

SMILES | composite z-score
Cc1ccc(C2CC=C(C(=O)O)CN2S(=O)(=O)c2ccc(C)cc2)cc1 (centres undefined) | 0.677
COc1ccc([Si](C)(C)[C@H]2[C@H](CC(=O)N3CCC[C@H]3CO)O[C@@]3(C(=O)N(Cc4cccc(N5C(=O)COc6ccccc65)c4)c4ccccc43)[C@@H]2C)cc1 | 0.308
CC(CCN1CCc2nc(-c3ccccc3)c(-c3ccccc3)cc2C1)=NOC[C@@H](C)[C@H](OCc1ccccc1)C(C)C | -1.63
CN1C(=O)C2C(C1=O)C1C=C(CCCO)C2C(c2ccc(CN3CCCC3)cc2)N1C (centres undefined) | -0.291
CCc1cc2c(nc1CC)CCN(CCC(C)=NO[C@@H](C)c1cc(-c3c(C)cc(C)cc3C)no1)C2 | -0.89
CS(=O)(=O)CCOC(=O)C1=CC(CCCO)=CC(c2cccs2)N(Cc2cccc(OC(F)(F)F)c2)C=C1C(=O)OCCS(C)(=O)=O (centres undefined) | 1.14
O=C1CCCC=C1C(O)CCOCc1ccccc1 (centres undefined) | -0.175
CC(C)=CCCC(C)=CCON=C1[C@H]2CCn3c(=O)n(Cc4cc5c(cc4Cl)OCO5)c(=O)n3[C@H]2[C@H](O)[C@@H]2O[C@H]12 | 0.405
O=C1C2=CC[C@H]3C(=O)N(Cc4ccc5c(c4)OCO5)C(=O)[C@H]3[C@H]2[C@H](O)[C@@H]2O[C@H]12 | 0.617
CO[C@@H]1COC(=O)CC=C[C@@H](C)[C@@H]2C=C[C@H](O)[C@@H](COC(=O)[C@H](C)NC(=O)CC=C[C@H]1C)O2 | 0.268
COCCOC(=O)N1C(=O)[C@@]2(c3cc(C#CC4(O)CCCCCC4)ccc31)[C@H](c1ccc(OCCO)cc1)N1[C@H](c3ccccc3)[C@H](c3ccccc3)OC(=O)[C@H]1[C@@H]2C(=O)NC[C@H](O)c1ccccc1 | 0.837
CCCCC(=C=CC[C@H](O)c1ccccc1OCCO)C[C@H](O)COCc1ccccc1 | -0.673
C[C@@H]1C=CCC(=O)OC[C@H](C)C(=O)N2CCC[C@H]2C(=O)OC1 | 0.285
CC(C)c1ccc(NN2C(C(O)c3ccc4c(c3)OCO4)C=CC3C(=O)N(c4ccccc4)C(=O)C32)cc1 (centres undefined) | 1.34
COc1ccc(COC(=O)NN=C2C[C@@H](O)[C@@H](O)[C@@H]3[C@@H]4C(=O)N(c5ccc(F)cc5F)C(=O)[C@@H]4CC[C@@H]23)cc1 | -0.392
C=C(/C(=C/C[C@@H](OC(=O)c1ccncc1)c1ccc(OCCO)cc1)c1cnc2ccccc2c1)C(C)C | 0.772
Cn1c(=O)n2n(c1=O)[C@H]1[C@H](O)[C@@H]3O[C@@H]3C(=NOC[C@@H](O)COCc3ccco3)[C@H]1CC2 | 0.515
CCOC(=O)CCN1C(=O)[C@H]2[C@H]3[C@H](O)[C@H](O)CC(=NNC(=O)OCc4ccc(OC)cc4)[C@@H]3CC[C@H]2C1=O | 0.0846

SMILES | composite z-score
CCCNC(=O)OC[C@H]1O[C@H](CCON=CC[C@@H]2C=C[C@H](OC(C)=O)[C@@H](COC(C)=O)O2)C=C[C@@H]1Oc1ccc(OC)cc1 | 0.605
COC(=O)[C@H](C)NC(=O)CCC1CC(OC(=O)NCc2cccc3ccccc23)CC2(CCCC(COC(=O)NCCc3ccc(Cl)cc3)O2)O1 (some centres undefined) | 1.09
COc1ccc(O[C@H]2C=C[C@@H](c3ccccc3)O[C@@H]2COC(=O)CCC(C)=NO[C@@H](C)c2cc(-c3c(C)cc(C)cc3C)no2)cc1 | -1.07
CN(C)C(=O)[C@@]1(Cc2ccccc2)N=C(c2ccc(OCCCO)cc2)O[C@H]1c1ccccc1CN=[N+]=[N-] | 1.46
COc1ccc(OC[C@H]2Cc3c(-c4ccccc4)nc4c(c3CO2)CN(CCOc2ccccc2)CC4)cc1 | 1.16
COC(=O)C1=C(C)N(Cc2ccccc2)[C@]23O[C@](C(=O)OC)(C(=O)N2[C@@H]1c1ccccc1)[C@H]1CCOC(=O)[C@H]13 | 0.783
COC(=O)CC=C[C@@H](C)[C@@H](C=NO[C@@H](C)c1cc(-c2c(C)cc(C)cc2C)no1)OC | -1.69
COc1ccc(O[C@H]2C=C[C@@H](c3ccccc3)O[C@@H]2COC(=O)CCC(C)=NO[C@H](C)c2cn([C@@H]3COC[C@H]3O)nn2)cc1 | 0.483
CC(C)=NOCc1cccc(-c2cc(-c3ccccc3)no2)c1 | 0.0486
CCCNC(=O)OC[C@H]1O[C@H](CCON=C2[C@H]3CCn4c(=O)n(-c5ccccc5)c(=O)n4[C@H]3[C@H](O)[C@@H]3O[C@H]23)C=C[C@@H]1Oc1ccc(OC)cc1 | 0.774
CC[C@@H](c1ccccc1)n1c(=O)n2n(c1=O)[C@H]1[C@H](O)[C@@H]3O[C@@H]3C(=NOCC(C)C)[C@H]1CC2 | 0.409
COC(=O)C1=C(C)[C@@H](O)[C@@H](C)[C@H](c2c(OC)c(OC)c(C)c(OC)c2OC)O1 | 0.239
CC(C)C[C@@H]1NC(=O)[C@H]2C[C@@H](C(=O)O)[C@@H](c3ccc(O)cc3)N2C1=O | -0.506
CC(=O)OC[C@H]1O[C@@H](ON=C[C@@H](C)[C@H](OCc2ccccc2)C(C)C)[C@H](OC(C)=O)[C@@H](OC(C)=O)[C@@H]1OC(C)=O | 0.55
COc1ccc(O[C@@H]2[C@H](O)CO[C@H]2C=CC#Cc2ccccc2)cc1 | -0.22
CCN1C(=O)[C@H]2[C@H]3[C@H](O)[C@H](O)CC(=NOC[C@@H](C)[C@H](OCc4ccccc4)C(C)C)[C@@H]3CC[C@H]2C1=O | 0.399
COC(=O)[C@]1(CO)N=C(c2ccc(OCCCO)cc2)O[C@@H]1c1ccccc1N=[N+]=[N-] | 0.01
CCCCCN1CC=CC23O[C@@H]4C=CCOC(=O)[C@@H]4[C@H]2C(=O)N(CCCCCCO)[C@@H]3C1=O (some centres undefined) | -1.14
